Source: PubChem
PostGolgi ctrl: inhibits growth of the yeast control strain; efflux-deficient yeast background strain, growth absorbance A615, 16 h; inhibition, % at 10 µM; 98,000 tested, 5% active; AID 738
CYP2C19 act: cytochrome P450 2C19 (human) activation; P33261; AID 1025; 96,000 tested, under 10 active; activation factor at 5 µM; recombinant CYP2C19, luciferin-H EGE luminescence; active compounds read high; 0 = fully inhibited enzyme, 1 = untreated enzyme;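 active means activation factor of at least 2 at 5 µM in the primary screen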;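 further: 0 = wells with 2.5 mM tranylcypromine and 1 = vehicle-only wells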
Target sequence (P33261 whole entry, looked up): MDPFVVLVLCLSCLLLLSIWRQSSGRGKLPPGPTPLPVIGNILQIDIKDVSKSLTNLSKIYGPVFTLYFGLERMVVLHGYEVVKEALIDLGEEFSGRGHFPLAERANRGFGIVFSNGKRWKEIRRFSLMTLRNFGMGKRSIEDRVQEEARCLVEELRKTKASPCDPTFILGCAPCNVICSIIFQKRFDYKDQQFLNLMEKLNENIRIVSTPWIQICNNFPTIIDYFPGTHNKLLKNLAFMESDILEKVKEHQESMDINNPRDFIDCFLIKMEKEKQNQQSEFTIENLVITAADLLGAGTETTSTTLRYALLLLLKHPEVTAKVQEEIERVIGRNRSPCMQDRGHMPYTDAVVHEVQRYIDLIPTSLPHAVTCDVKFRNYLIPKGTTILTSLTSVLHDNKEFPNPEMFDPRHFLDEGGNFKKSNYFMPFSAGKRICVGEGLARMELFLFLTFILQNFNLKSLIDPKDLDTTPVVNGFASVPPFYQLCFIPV
CYP2C19 inhib: inhibitors of human CYP2C19. CYP2C19 Supersomes, luciferin-H EGE luminescence, 30 min. inhibition, % at 5 µM. 96,000 tested, 21% active. AID 778;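 active means CYP2C19 inhibition above a set limit at 5 µM in the primary screen, cut at about 50% in these data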;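 further: plate controls were negative control wells for no effect and 2.5 mM tranylcypromine positive control for full effect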
PostGolgi yeast: growth inhibition of a yeast mutant, post-Golgi transport screen; post-Golgi transport phenotypic cell assay; inhibition, % at 10 µM; 98,000 tested, 0.9% active;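 further: yeast cells grown in 1536-well plates; yeast grown about 18 h at 30C before absorbance read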
CYP2C9 act: increases human cytochrome P450 2C9 activity; 96,000 tested, 1.4% active; P11712; AID 1024; recombinant CYP2C9, luciferin-H conversion, luminescence; active compounds read high; factor 1 = untreated enzyme, 0 = blocked; activation factor at 5 µM;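 active means activation factor of 2 or more for CYP2C9 at a 5 µM dose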;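 further: 0 = sulfaphenazole-blocked wells and 1 = vehicle-only wells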
CYP2C9 inhib: inhibitors of human CYP2C9; P11712; CYP2C9 Supersomes, luciferin-H conversion, luminescence; inhibition, % at 5 µM; 96,000 tested, 20% active;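 active means blocking of liver enzyme CYP2C9 beyond about 50% at 5 µM, limit read from the data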
* hit, by the source's call; x = not tested or not shown. The list is not random: actives were taken first. Their share in the collection is about 32%. Unless noted, no stated cut-off is given here; in the data, active means inhibition above about 30%; inactive means the rest.

SMILES | PostGolgi ctrl | CYP2C19 act | CYP2C19 inhib | PostGolgi yeast | CYP2C9 act | CYP2C9 inhib
O=C(O)CCCCCNCc1ccncc1 | 12 | 1.1 | -13 | 1 | 1 | -4
CC(C)C1C(C#N)=C(N)Oc2n[nH]c(C(C)(C)C)c21 (configuration not stated) | 7 | 1 | -2 | 4 | 0.9 | 7
CC1CCCN(C(=O)C2CCN(S(=O)(=O)c3cccc4cccnc34)CC2)C1 (configuration not stated) | 8 | 0.5 | 49 | 10 | 3.3* | -228
CCOC(=O)N1CCN(C(=O)CSc2nnc(-c3cc(OC)cc(OC)c3)o2)CC1 | 0 | 0.7 | 30 | -12 | 0.7 | 29
O=C(CN1C(=O)COc2ccccc21)N(Cc1cccnc1)Cc1ccccc1F | -1 | 0.6 | 40 | -3 | 0.5 | 54*
CCOC(=O)c1[nH]c(C)c(CN(CCc2ccc(OC)c(OC)c2)C(=O)CCCC(=O)O)c1C | -1 | 0.9 | 14 | 10 | 0.9 | 6
COC(=O)Cn1cnc2c(C#N)c3n(c2c1=O)CCCC3 | 8 | 0.9 | 6 | 1 | 1 | -2
O=C(c1cccc(N2C(=O)C3CC=CCC3C2=O)c1)N1CCCCCC1 (configuration not stated) | -4 | x | x | 1 | x | x
COc1ccccc1-c1nnc(SCC(=O)Nc2nc(-c3ccccc3)cs2)n1C | 11 | 0.1 | 91* | -14 | 0 | 98*
Cc1ccc(-n2c(SCc3ccc(C#N)cc3)nnc2-c2ccccn2)cc1 | 19 | 0.5 | 50* | -5 | 0.5 | 51*
COc1cc2c(cc1OC)CN(C(=O)c1ccc(OC)c(S(=O)(=O)N3CCOCC3)c1)CC2 | -1 | 0.9 | 7 | -3 | 0.8 | 21
O=C(NCCc1csc(-c2cccnc2)n1)c1cccs1 | -3 | x | x | 1 | x | x
Cc1ccc(S(=O)(=O)Cc2ccc(C(=O)N3CCc4ccccc4C3)o2)cc1 | 26 | 0.1 | 92* | 0 | 0.4 | 56*
COc1ccc(NC(C)C(=O)Nc2ccc(C#N)cc2)cc1Cl (configuration not stated) | 11 | 0 | 100* | -5 | 0 | 98*
Cc1ccc([N+](=O)[O-])cc1NC(=S)NC(=O)C(C)(C)C | -7 | 0.4 | 59* | 17 | 0.2 | 82*
CCCC(=O)Nc1ccc2oc(-c3cccnc3)nc2c1 | 5 | 0.8 | 16 | 4 | 1 | 5
C=CCn1c(Cc2cccs2)nnc1SCC(=O)NCc1ccco1 | 5 | 0.7 | 32 | -6 | 0.3 | 65*
CC(C)(C)c1ccc(-c2nc3c(C#N)c(-c4ccc5c(c4)OCO5)ccn3n2)cc1 | 3 | 1 | -3 | 8 | 0.8 | 24
NC(=O)CC12CC3CC(C1)CC(CC(N)=O)(C3)C2 | 5 | 1 | 0 | 14 | 0.9 | 8
CCN(CC)CCN1C(=O)C(=O)/C(=C(/O)c2ccc(OC)cc2)C1c1cccs1 (configuration not stated) | 7 | 1.1 | -12 | -7 | 1.3 | -29
Cn1c(=O)c2c(ncn2CC(=O)Nc2nc3ccc(F)cc3s2)n(C)c1=O | 14 | 1.2 | -20 | 2 | 0.4 | 59*
O=C(c1ccccn1)N(Cc1cc2ccccc2[nH]c1=O)C1CCCCC1 | -5 | 1 | -3 | 19 | 0.6 | 41
O=C(c1cc2c(ccc3ccccc32)o1)N1CCN(c2ncc(C(F)(F)F)cc2Cl)CC1 | 23 | 0.8 | 17 | -10 | 1 | 2
COCC(=O)Nc1c(C(=O)Nc2cccc(OC)c2)oc2ccccc12 | -4 | 0.9 | 11 | -6 | 0.4 | 64*
CC(NC(=O)c1cc(-c2cccs2)on1)c1ccccc1 (configuration not stated) | -1 | 1.1 | -11 | 4 | 1 | 0
SMILES | PostGolgi ctrl | CYP2C19 act | CYP2C19 inhib | PostGolgi yeast | CYP2C9 act | CYP2C9 inhib
Cc1cc(C)cc(N(CC(=O)NCc2ccco2)S(=O)(=O)c2c(C)noc2C)c1 | 19 | 0.2 | 82* | 6 | 0.3 | 67*
CCOC(=O)C1CCN(c2nc(C)nc3c2oc2ccccc23)CC1 | 36* | x | x | 20 | x | x
CC(=O)N1CCCc2cc(S(=O)(=O)Nc3ccc4c(c3)OCO4)ccc21 | 33* | 0 | 99* | 2 | 0.1 | 87*
Clc1ccc(CSc2nncn2-c2ccccn2)cc1 | 12 | 0.3 | 68* | 4 | 0.9 | 7
CS(=O)(=O)c1nc(-c2cccs2)cc(C(F)(F)F)n1 | 55* | 0.9 | 12 | 8 | 1 | 5
Cc1cccc(C(=O)Oc2ccccc2C2C[C@]3(C)CC(=O)NC3N2C(=O)c2cccc(C)c2)c1 (some centres not stated) | 6 | 0.6 | 41 | 9 | 0.4 | 57*
Cc1nc2c(c(=O)n1CCC(C)C)c1nc3ccccc3nc1n2Cc1ccc2c(c1)OCO2 | x | 0.8 | 22 | x | 0.4 | 58*
O=C(Cn1c(=O)oc2cc(S(=O)(=O)N3CCCC3)ccc21)Nc1ccc(C(F)(F)F)cc1 | 3 | 1 | -2 | -10 | 0.7 | 27
CCN1CCN(Cc2c(C)[nH]c3ccc(OC)cc3c2=O)CC1 | 20 | 0.9 | 8 | 0 | 1.1 | -10
O=C(CCN1C(=O)C2C3C=CC(C3)C2C1=O)N1CC(=O)N(CCc2ccccc2)C(=O)C1 (configuration not stated) | 0 | 1 | 2 | -5 | 1.1 | -10
COC(=O)C1=C(C)N=c2s/c(=C3\C(=O)Nc4ccccc43)c(=O)n2C1c1ccccc1 (configuration not stated) | 39* | x | x | -1 | x | x
O=C(NCc1ccccc1)c1csc2c1CCCCC2 | 3 | 0.6 | 35 | -12 | 4* | -304
COc1ccc(-c2nc(-c3cccc(C)c3)[nH]c(=O)c2C#N)cc1 | -12 | 1.1 | -12 | -9 | 0.5 | 52*
CCN(CC)S(=O)(=O)c1ccc2oc(C(=O)NCC3COc4ccccc4O3)c(C)c2c1 (configuration not stated) | 35* | 0.7 | 34 | -10 | 0.2 | 76*
O=C(CSc1ncc(-c2ccccc2)n1CC1CCCO1)N1CCCCC1 (configuration not stated) | -3 | 0.4 | 58* | 1 | 0.9 | 9
CC(=O)Nc1ccc(S(=O)(=O)NNC(=O)c2cc3c4ccccc4n(C)c3s2)cc1 | -7 | 1 | -1 | -3 | 1 | -3
CCOC(=O)c1ccc(N2C(=O)C3C(C2=O)C(C(=O)c2ccc(Cl)cc2)N2CCCC32)cc1 (configuration not stated) | 12 | 0.8 | 22 | -1 | 0.8 | 16
CC1=N/C(=C\c2ccc([N+](=O)[O-])cc2)C(=O)N1c1cc(Cl)ccc1C | -4 | 1 | 1 | 14 | 1.1 | -9
O=C1CN(C(=O)COC(=O)C2CCN(S(=O)(=O)c3ccccc3C(F)(F)F)CC2)c2ccccc2N1 | 3 | 0.4 | 57* | -4 | 1.5 | -51
O=[N+]([O-])c1ccc(N2CCN(S(=O)(=O)c3ccc(Cl)cc3)CC2)cc1NCc1cccnc1 | 11 | 1 | 5 | 71* | 0.5 | 53*
COc1ccc(OC)c(-c2cc(C3CCN(c4ncccc4[N+](=O)[O-])CC3)[nH]n2)c1 | 16 | 0.8 | 22 | -9 | 0.5 | 49
CC(=O)c1c(C)oc2ccc(NS(=O)(=O)c3ccc(O)c(C(=O)O)c3)cc12 | 0 | 0.5 | 52* | 5 | 0.1 | 89*
CC(=O)c1coc2ccc(OCCN3CCCCC3)cc12 | 3 | 1.2 | -15 | 6 | 1.1 | -8
CCCCCCOC(=O)C1=C(C)NC(=O)NC1c1ccc(O)cc1 (configuration not stated) | -18 | 0.3 | 70* | 9 | 0.2 | 81*
Cc1ccc(NC(=O)c2cccc3c2-c2ccccc2C3=O)cc1C | 5 | 0.2 | 84* | -5 | 0.3 | 68*
CCCCC(=O)Nc1cccc(NC(=O)CC)c1 | 6 | 0.9 | 11 | -1 | 1 | -2
Cc1ccc(OCC(=O)O/N=C(\N)Cc2ccc(Cl)cc2)cc1 | 25 | 1 | -2 | 0 | 1 | 5
